The results in this text go back to paper PMC10726135, “HNF4α isoforms regulate the circadian balance between carbohydrate and lipid metabolism in the liver”.

The full ranking holds about 18,000 sequences; the median of “log2 normalized intensity” is about 0.39, and the highest 2% start at about 6.6. The sample as a whole holds a higher share of the highest values than the screen did.

The target in this experiment is T1, HNF4alpha2 (COS-7 nuclear extract) (Homo sapiens, UniProt P41235 1-474).
T1 sequence: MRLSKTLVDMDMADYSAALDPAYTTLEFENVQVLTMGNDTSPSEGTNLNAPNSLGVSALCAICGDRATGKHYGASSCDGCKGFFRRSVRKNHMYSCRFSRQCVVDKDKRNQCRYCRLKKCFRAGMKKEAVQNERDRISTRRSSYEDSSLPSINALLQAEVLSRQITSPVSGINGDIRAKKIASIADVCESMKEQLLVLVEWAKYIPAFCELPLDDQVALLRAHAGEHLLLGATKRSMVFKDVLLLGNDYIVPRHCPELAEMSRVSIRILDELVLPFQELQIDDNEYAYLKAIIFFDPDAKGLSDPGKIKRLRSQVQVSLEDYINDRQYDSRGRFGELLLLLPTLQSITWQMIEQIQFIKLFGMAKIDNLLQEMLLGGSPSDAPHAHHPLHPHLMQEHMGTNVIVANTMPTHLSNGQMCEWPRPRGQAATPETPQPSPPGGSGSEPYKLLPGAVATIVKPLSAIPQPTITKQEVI
Briefly: protein-binding microarray; COS-7 nuclear extract on double-stranded Agilent 4x180k PBM; binding buffer, salt, pH and temperature not given in the material; high values mean tight binding. As to conditions: chain copies: 2; label: 3' end of strand 1 on the slide; dsDNA, one strand shown. The method, boiled down: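 A human HNF4α isoform was expressed in COS-7 cells by transient CaPO4 transfection, and nuclear extracts were prepared. These were applied to a custom Agilent SurePrint G3 4x180k array carrying ~44,000 test sequences in quadruplicate as double-stranded ~60-nt oligonucleotides, and an Agilent G2565CA scanner imaged bound HNF4α at 2-µm resolution. The background-corrected, normalized gProcessedSignal from Agilent software was used as the binding signal.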
As to “AGTGCTGCATGCAAAAAGGCTGACCTTTGAGCCTAGGGAGATTAGAGTATCGGTCGA”, the binding signal stood at 7.82 log2 normalized intensity.

As for “AGACATCGACCTTTGTGGGCTTCAGACATTGCCTAGGGAGATTAGAGTATCGGTCGA”, the binding signal amounted to 1.71 log2 normalized intensity.

Regarding “TTAATAGAAGAAAGCCCTTTTTGGAATGTGGCCTAGGGAGATTAGAGTATCGGTCGA”, the binding signal worked out at 0.655 log2 normalized intensity.

“GATGTTTAGCTATCAGTGTTGACCTCTGGAGCCTAGGGAGATTAGAGTATCGGTCGA”: the binding signal was 5.32 log2 normalized intensity.

Regarding “CCCTGCCTGACCTGCCCTTTGTCCCTCCTGGCCTAGGGAGATTAGAGTATCGGTCGA”, the binding signal was 4.51 log2 normalized intensity.

In the case of “GTCCACACATTCCTAGACCTTTGACCTTTAGCCTAGGGAGATTAGAGTATCGGTCGA”, the binding signal came to 8.13 log2 normalized intensity.

For “CCTTTGGACTGTGACCCCACCTCTCAGACAGCCTAGGGAGATTAGAGTATCGGTCGA”, the binding signal is 4.83 log2 normalized intensity.

In the case of “GATGACATCATCTGTTTGTACGCGTCGAACGCCTAGGGAGATTAGAGTATCGGTCGA”, the binding signal was -0.199 log2 normalized intensity.

“CATGGGCTGTCACCTTTACCCCCACTCTCCGCCTAGGGAGATTAGAGTATCGGTCGA”: the binding signal amounted to 4.46 log2 normalized intensity.

In the case of “ACTTTGGACCTTTGTGTGTGTGTGTGTGTGGCCTAGGGAGATTAGAGTATCGGTCGA”, the binding signal worked out at 3.6 log2 normalized intensity.

As to “ACATTTTTATCCTTTTTTGAAGGTTAAAGTGCCTAGGGAGATTAGAGTATCGGTCGA”, the binding signal worked out at 2.66 log2 normalized intensity.

“AGCAATGTTTCTTGTCCAGGGACTTTGAACGCCTAGGGAGATTAGAGTATCGGTCGA”: the binding signal is 5.74 log2 normalized intensity.

Regarding “AGCTGACGCCCCACCCCCTCCACCCCTGCCGCCTAGGGAGATTAGAGTATCGGTCGA”, the binding signal worked out at 6.82 log2 normalized intensity.

For the sequence “TCAGGAGTGATGCCAGAAGATTAGTGATGGGCCTAGGGAGATTAGAGTATCGGTCGA”, the binding signal was found to be -0.625 log2 normalized intensity.

Turning to “TCCTCAGGGAATTTCTAGGTTTGATCTTTGGCCTAGGGAGATTAGAGTATCGGTCGA”, the binding signal amounted to 2.95 log2 normalized intensity.

“AAAGCTGGCTGGCGGCTAGTGTACAGGTGAGCCTAGGGAGATTAGAGTATCGGTCGA”: the binding signal came to 1.06 log2 normalized intensity.

For the sequence “TTGAACCTTGGGTCTGTAATCTCACAACTCGCCTAGGGAGATTAGAGTATCGGTCGA”, the binding signal is 1.47 log2 normalized intensity.

In the case of “CCTTTGGTCTAAACCTACTTAGATCAAGATGCCTAGGGAGATTAGAGTATCGGTCGA”, the binding signal was -0.394 log2 normalized intensity.

For the sequence “TGGACTTTGGAATTAAGGAGATTTGGCTTTGCCTAGGGAGATTAGAGTATCGGTCGA”, the binding signal came out at 4.84 log2 normalized intensity.

Regarding “GGGGCCCCATCGACCTTTGCTCCCGACTCTGCCTAGGGAGATTAGAGTATCGGTCGA”, the binding signal worked out at 8.11 log2 normalized intensity.

Regarding “TTTATCCTTTTTTGAAGGTTAAAGTCCATTGCCTAGGGAGATTAGAGTATCGGTCGA”, the binding signal was determined as 7 log2 normalized intensity.

For “AGGATGGGCCATGACCTTTACCCCCATTTGGCCTAGGGAGATTAGAGTATCGGTCGA”, the binding signal came out at 7.65 log2 normalized intensity.

With “CTCACAGAGTGGAGTCTTCCGTTTGATAGAGCCTAGGGAGATTAGAGTATCGGTCGA”, the binding signal is -0.436 log2 normalized intensity.

With “CATGACCTTTGGACTGTGACCCCACCTCTCGCCTAGGGAGATTAGAGTATCGGTCGA”, the binding signal was determined as 7.45 log2 normalized intensity.

As for “GGAGAGCTAGTAAGGAGCTGAGTCATAGTGGCCTAGGGAGATTAGAGTATCGGTCGA”, the binding signal was found to be -0.825 log2 normalized intensity.

For the sequence “CAGTTATCAGACAGAGGAATTCAGCAGGATGCCTAGGGAGATTAGAGTATCGGTCGA”, the binding signal was -0.611 log2 normalized intensity.

For “TAATTCTTCTTTGAAAGTTTGGTGGACTTTGCCTAGGGAGATTAGAGTATCGGTCGA”, the binding signal was found to be 6.32 log2 normalized intensity.

Consider “ATGGGATGACCTTTGAGCAATAGGAAATGGGCCTAGGGAGATTAGAGTATCGGTCGA”, for which the binding signal is 4.18 log2 normalized intensity.

On to “CCAAAGTCCTTCCCAAGTCCTGCATGTGTTGCCTAGGGAGATTAGAGTATCGGTCGA”, for which the binding signal is 1.84 log2 normalized intensity.

Consider “TGTGCAGCTTTGTGTAAAACTTCAAAGAAGGCCTAGGGAGATTAGAGTATCGGTCGA”, for which the binding signal was -0.427 log2 normalized intensity.

With “ATACAGAATCAATGCCTGATTCCAAAGTCCGCCTAGGGAGATTAGAGTATCGGTCGA”, the binding signal turned out to be 5.95 log2 normalized intensity.

On to “CACATGCTATTATTTTCCATCAGTGGACTTGCCTAGGGAGATTAGAGTATCGGTCGA”, for which the binding signal was found to be 3.5 log2 normalized intensity.

For “CATGTTAATTTAAATAACAAGGATAGCGTCGCCTAGGGAGATTAGAGTATCGGTCGA”, the binding signal came out at -0.878 log2 normalized intensity.

“TTCTCTGTGACCTTTGGAAGGTGGGGGAGGGCCTAGGGAGATTAGAGTATCGGTCGA”: the binding signal stood at 4.13 log2 normalized intensity.

“GGGCACCGCCTCCACACCCCAGCCTGCCCTGCCTAGGGAGATTAGAGTATCGGTCGA”: the binding signal was 3.1 log2 normalized intensity.

Consider “TCCCCGTCACCCTCCCCGCCACCCCCCAGAGCCTAGGGAGATTAGAGTATCGGTCGA”, for which the binding signal is 7.45 log2 normalized intensity.

Consider “CCTCCAGGCCCCAGCCACGCCCTCTAACCCGCCTAGGGAGATTAGAGTATCGGTCGA”, for which the binding signal is 2.92 log2 normalized intensity.

With “CTTAAAGGCCTGTGTCGATGTTAACGCTAAGCCTAGGGAGATTAGAGTATCGGTCGA”, the binding signal was -0.828 log2 normalized intensity.

As for “AGATAGTGACGGAGGTGACCTTTGGTTGTCGCCTAGGGAGATTAGAGTATCGGTCGA”, the binding signal came to 5.52 log2 normalized intensity.

On to “GTGGTCCTAAAATTGACCTTTGATCACTCAGCCTAGGGAGATTAGAGTATCGGTCGA”, for which the binding signal turned out to be 9.68 log2 normalized intensity.

In the case of “TCTTTGATTAGGAAAGGGAACTCCCTGACCGCCTAGGGAGATTAGAGTATCGGTCGA”, the binding signal is -0.639 log2 normalized intensity.

In the case of “CTTCCCAGCTGCTGGTCAAAGGGCATTACTGCCTAGGGAGATTAGAGTATCGGTCGA”, the binding signal was 4.94 log2 normalized intensity.

Consider “CACTGGGGTCATGGAGCTGGAGGGCAAAGGGCCTAGGGAGATTAGAGTATCGGTCGA”, for which the binding signal stood at 3.25 log2 normalized intensity.
